The target of this experiment is Estrogen receptor (Homo sapiens) (UniProt P03372). The experiment in a line: displacement of fluorescent estrogen from ERalpha – cell-based, Cos7 ERalpha-GFP, flow cytometry, primary screen (AID 1211).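 Note: 0% = DMSO vehicle wells and 100% = no E2-Alexa633 signal left.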 The following applies: fluorescent ligand competition, stronger effect = higher value.

Molecules are shown by their SMILES. Active and inactive are the calls of the source. The rule behind the calls is not given here.

Chain of Estrogen receptor (Homo sapiens) (P03372 whole entry, looked up): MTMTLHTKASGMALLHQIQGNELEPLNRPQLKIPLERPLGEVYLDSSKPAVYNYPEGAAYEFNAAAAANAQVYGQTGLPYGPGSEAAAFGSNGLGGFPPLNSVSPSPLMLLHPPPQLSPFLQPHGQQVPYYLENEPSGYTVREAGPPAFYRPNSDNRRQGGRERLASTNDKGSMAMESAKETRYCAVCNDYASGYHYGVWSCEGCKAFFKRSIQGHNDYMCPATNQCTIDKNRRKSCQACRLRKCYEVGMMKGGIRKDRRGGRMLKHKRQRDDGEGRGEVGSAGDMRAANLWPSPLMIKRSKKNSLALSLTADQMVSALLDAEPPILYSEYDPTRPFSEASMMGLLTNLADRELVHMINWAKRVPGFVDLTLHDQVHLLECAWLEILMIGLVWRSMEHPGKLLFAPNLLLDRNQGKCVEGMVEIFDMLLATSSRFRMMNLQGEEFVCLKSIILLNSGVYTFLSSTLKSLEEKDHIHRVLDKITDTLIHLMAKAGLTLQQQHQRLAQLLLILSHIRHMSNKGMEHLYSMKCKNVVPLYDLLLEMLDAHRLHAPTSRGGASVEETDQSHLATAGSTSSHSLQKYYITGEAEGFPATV

For the compound `O=C(COC(=O)CN1C(=O)c2ccccc2C1=O)Nc1ncc(Cl)cc1Cl`, the inhibition of ligand binding (at 10 µM) was 7% (inactive) and the inhibition of ligand binding (binding inhibition, at 0.1 µM) came to 14%.
For the compound `Nc1ccc(N2CCN(C(=O)c3ccco3)CC2)cc1`, the inhibition of ligand binding (at 10 µM) was 28% (inactive) and the inhibition of ligand binding (binding inhibition, at 0.1 µM) was 33%.
Take `COc1cc(-c2nc3ccc4ccccc4c3c3c2CCC3)ccc1O`: the inhibition of ligand binding is, setting by setting: (at 10 µM) 46% (active); (binding inhibition, at 0.1 µM) 87%.
The like results for `O=C1CC(=O)N2N=C(c3ccc([N+](=O)[O-])cc3)SC2=N1` were, in that order, 38% (inactive) and 8%.
The like results for `O=C(COC(=O)c1ccccc1Oc1ccccc1)NCc1ccco1` were, in that order, 13% (inactive) and 53%.
The like results for `COc1ccc(N=C2NC(=O)S/C2=C\c2ccc(N(C)C)cc2)cc1` were, in that order, 39% (inactive) and 8%.
With `CCOC(=O)c1c(NC(=O)CSc2nnc(-c3ccccc3)o2)sc(C(C)=O)c1C`, the inhibition of ligand binding is 21% (inactive) (at 10 µM) and 33% (binding inhibition, at 0.1 µM).
In the case of `Cc1cc(C)cc(OCC(=O)Nc2ccc(N3CCCC3)cc2)c1`, the inhibition of ligand binding by setting is: (at 10 µM) 80% (active); (binding inhibition, at 0.1 µM) 17%.
In the case of `Cc1nn(-c2ccccc2)c2sc(C(=O)c3c(N)n(C)c(=O)n(C)c3=O)cc12`, the inhibition of ligand binding (at 10 µM) is 0% (inactive) and the inhibition of ligand binding (binding inhibition, at 0.1 µM) turned out to be 16%.
In the case of `COc1nc(-c2ccc(Cl)cc2)ccc1-c1noc(-c2ccco2)n1`, the inhibition of ligand binding reads like this: (at 10 µM) 57% (inactive); (binding inhibition, at 0.1 µM) 14%.
Turning to `Cc1ccc(/C=c2\sc3nc(-c4ccco4)nn3c2=O)o1`, the inhibition of ligand binding (at 10 µM) is 37% (inactive) and the inhibition of ligand binding (binding inhibition, at 0.1 µM) is 26%.
`COC(=O)c1ccc(CC(=O)c2ccc(O)cc2O)o1`: the inhibition of ligand binding by setting is: (at 10 µM) 32% (inactive); (binding inhibition, at 0.1 µM) 9%.
`CC(=O)c1ccc2c(c1)C1C=CCC1C(C(=O)O)N2` (centres undefined): the inhibition of ligand binding reads like this: (at 10 µM) 42% (inactive); (binding inhibition, at 0.1 µM) 39%.
The like results for `Cc1ccsc1/C=C(\C(=O)c1ccc(OC(C)C)cc1)c1nc2ccccc2o1` were, in that order, 12% (inactive) and 40%.
As for `C=CCn1c(SCC(=O)NC(=O)NCc2ccco2)nc2sc(CC)cc2c1=O`, the inhibition of ligand binding was 10% (inactive) (at 10 µM) and 3% (binding inhibition, at 0.1 µM).
As to `O=C(COC(=O)CCOc1ccccc1)NCc1ccco1`, the inhibition of ligand binding is 50% (inactive) (at 10 µM) and 57% (binding inhibition, at 0.1 µM).
In the case of `C/C(N)=C(/C#N)C(=O)CSc1nnnn1-c1ccc(C)cc1`, the inhibition of ligand binding (at 10 µM) was 9% (inactive) and the inhibition of ligand binding (binding inhibition, at 0.1 µM) was 14%.
For `O=C1c2ccccc2C(=O)N1CCCc1nc2ccccc2c(=O)n1CCCn1ccnc1`, the inhibition of ligand binding is 36% (inactive) (at 10 µM) and 23% (binding inhibition, at 0.1 µM).
Regarding `Cc1cc(C(=O)Nc2sc3c(c2C#N)CCC3)no1`, the inhibition of ligand binding (at 10 µM) was 46% (active) and the inhibition of ligand binding (binding inhibition, at 0.1 µM) worked out at 66%.
Consider `Cc1cc(=O)[nH]c(SCC(=O)NCc2ccco2)n1`, for which the inhibition of ligand binding was 19% (inactive) (at 10 µM) and 8% (binding inhibition, at 0.1 µM).
On to `CN1CCC(=NNC(=O)c2cn(-c3ccccc3)nc2-c2ccccc2)CC1`, for which the inhibition of ligand binding is 3% (inactive) (at 10 µM) and 11% (binding inhibition, at 0.1 µM).
The like results for `CSc1ccccc1NC(=O)c1noc2c1CCC2` were, in that order, 56% (inactive) and 26%.
`Cc1nc2ccc(C(=O)O)cc2[nH]1`: the inhibition of ligand binding runs as follows: (at 10 µM) 55% (inactive); (binding inhibition, at 0.1 µM) 52%.
The like results for `CCc1ccc(-c2nn(-c3ccccc3)cc2CSC(=N)N)cc1` were, in that order, 22% (inactive) and 45%.
The like results for `CC1CC(C(F)(F)C(F)(F)F)n2nc(C(=O)O)cc2N1` (centres undefined) were, in that order, 9% (inactive) and 9%.
Regarding `CC(=O)Nc1nonc1-c1nc2ccccc2n1N(C(C)=O)C(C)=O`, the inhibition of ligand binding was 44% (inactive) (at 10 µM) and 59% (binding inhibition, at 0.1 µM).
The like results for `O=c1cc(-c2ccc(O)c(-c3c(O)cc(O)c4c(=O)cc(-c5ccc(O)cc5)oc34)c2)oc2cc(O)cc(O)c12` were, in that order, 24% (inactive) and 9%.
`Cn1c(SCC(=O)Nc2sccc2C#N)nnc1-c1ccccc1`: the inhibition of ligand binding by setting is: (at 10 µM) 17% (inactive); (binding inhibition, at 0.1 µM) 24%.
As to `Cc1cccn2c(=O)c3cc(C(=O)O)n(C)c3nc12`, the inhibition of ligand binding is 33% (inactive) (at 10 µM) and 17% (binding inhibition, at 0.1 µM).
As to `O=C(NCc1ccco1)c1cc2cc3ccc(Cl)cc3nc2o1`, the inhibition of ligand binding (at 10 µM) is 49% (inactive) and the inhibition of ligand binding (binding inhibition, at 0.1 µM) stood at 30%.
Turning to `CCOC(=O)C1=c2/c(=C/c3ccccc3OC)c(N)c(C#N)n2C(=O)C(c2ccccc2OC)S1` (centres undefined), the inhibition of ligand binding is 34% (inactive) (at 10 µM) and 21% (binding inhibition, at 0.1 µM).
Consider `Cc1ccccc1CSCC(=O)NC(=O)NCc1ccco1`, for which the inhibition of ligand binding was 53% (inactive) (at 10 µM) and 27% (binding inhibition, at 0.1 µM).
The like results for `O=C1N/C(=C\c2ccc(O)cc2)C(=O)c2ccccc21` were, in that order, 30% (inactive) and 14%.
`COc1ccccc1C(=O)Nc1nc(-c2cccs2)c(NC(C)=O)s1`: the inhibition of ligand binding runs as follows: (at 10 µM) 29% (inactive); (binding inhibition, at 0.1 µM) 25%.
Take `COc1ccc(-c2nnc(-c3cc4c(ccc5ccccc54)oc3=O)o2)cc1`: the inhibition of ligand binding by setting is: (at 10 µM) 58% (inactive); (binding inhibition, at 0.1 µM) 35%.
For the compound `CCOc1cc(C2CC(=O)c3c(ccc4ccccc34)N2)ccc1O` (centres undefined), the inhibition of ligand binding is 32% (inactive) (at 10 µM) and 23% (binding inhibition, at 0.1 µM).
Take `COC(=O)c1c(-c2ccncc2)csc1NC(=O)c1ccoc1C`: the inhibition of ligand binding is 41% (inactive) (at 10 µM) and 25% (binding inhibition, at 0.1 µM).
The like results for `CN1C(=O)CSc2ccc(NC(=O)N3CCC(N4CCCCC4)CC3)cc21` were, in that order, 57% (inactive) and 1%.
For the compound `CCCCCCNC(=O)c1cc(-c2ccco2)nc2ccccc12`, the inhibition of ligand binding reads like this: (at 10 µM) 40% (inactive); (binding inhibition, at 0.1 µM) 44%.
Turning to `CCOc1ccccc1C1C(C#N)=C(N)Nc2onc(-c3ccccc3)c21` (centres undefined), the inhibition of ligand binding runs as follows: (at 10 µM) 9% (inactive); (binding inhibition, at 0.1 µM) 20%.
As to `CC1=C(SCCC#N)S/C(=C2\SC(C)=C(SCCC#N)S2)S1`, the inhibition of ligand binding was 59% (inactive) (at 10 µM) and 11% (binding inhibition, at 0.1 µM).
For the compound `COc1ccc(-c2cn3c(C)c(C(=O)Nc4ccncc4)sc3n2)cc1`, the inhibition of ligand binding is, setting by setting: (at 10 µM) 28% (inactive); (binding inhibition, at 0.1 µM) 3%.
In the case of `COc1cc2c(cc1OC)C(Cc1ccc(O)cc1)NCC2` (centres undefined), the inhibition of ligand binding runs as follows: (at 10 µM) 26% (inactive); (binding inhibition, at 0.1 µM) 32%.
For the compound `COc1ccc(-c2ccc(=O)[nH]n2)cc1`, the inhibition of ligand binding runs as follows: (at 10 µM) 22% (inactive); (binding inhibition, at 0.1 µM) 52%.
With `CCN1CCN(Cc2c(O)c(Cl)cc3c(C)cc(=O)oc23)CC1`, the inhibition of ligand binding is, setting by setting: (at 10 µM) 31% (inactive); (binding inhibition, at 0.1 µM) 28%.
Take `CCn1c(SCC(=O)Nc2cccc(F)c2)nnc1-c1cc2cc(Br)ccc2o1`: the inhibition of ligand binding reads like this: (at 10 µM) 26% (inactive); (binding inhibition, at 0.1 µM) 35%.
Regarding `COc1cccc(-n2nnnc2SCC(=O)Nc2ccc(C(C)=O)cc2)c1`, the inhibition of ligand binding reads like this: (at 10 µM) 38% (inactive); (binding inhibition, at 0.1 µM) 45%.
The like results for `O=C(Nc1ccc(O)cc1C(=O)O)c1ccc2c(c1)C(=O)N(Cc1ccco1)C2=O` were, in that order, 33% (active) and 86%.
Take `O=C(c1cccs1)N1N=C(c2ccc(O)cc2)CC1c1ccccc1` (centres undefined): the inhibition of ligand binding was 58% (inactive) (at 10 µM) and 17% (binding inhibition, at 0.1 µM).
Regarding `Nc1ccc(/C=C/C(=O)c2ccco2)cc1`, the inhibition of ligand binding (at 10 µM) was 9% (inactive) and the inhibition of ligand binding (binding inhibition, at 0.1 µM) came to 11%.
The like results for `CCc1oc2ccccc2c1C(=O)c1cc(Br)c(O)c(Br)c1` were, in that order, 0% (inactive) and 20%.
The like results for `CCn1c(SCC(=O)Nc2ccc3c(c2)oc2ccccc23)nnc1-c1ccc(N)cc1` were, in that order, 44% (inactive) and 10%.
With `O=C(c1cccc(F)c1)N1CCN(C(=O)c2cc3ncc(Br)cn3n2)CC1`, the inhibition of ligand binding runs as follows: (at 10 µM) 35% (inactive); (binding inhibition, at 0.1 µM) 50%.
In the case of `c1coc(-c2nn3c(-c4ccco4)nnc3s2)c1`, the inhibition of ligand binding was 15% (inactive) (at 10 µM) and 15% (binding inhibition, at 0.1 µM).
The like results for `COc1ccc2cc3c(N)nn(C(=O)Cc4ccc(Cl)cc4)c3nc2c1` were, in that order, 18% (inactive) and 16%.
For `CCOC(=O)N1CCN(c2ccc(O)cc2)CC1`, the inhibition of ligand binding is, setting by setting: (at 10 µM) 57% (inactive); (binding inhibition, at 0.1 µM) 56%.
Regarding `CCOC(=O)Cc1cc(-c2ccc(O)cc2)nc2ccc3ccccc3c12`, the inhibition of ligand binding reads like this: (at 10 µM) 37% (inactive); (binding inhibition, at 0.1 µM) 15%.
As for `COc1ccc(N2C(=O)c3ccccc3NC2c2ccc(OC)c(CSc3ccccn3)c2)cc1` (centres undefined), the inhibition of ligand binding reads like this: (at 10 µM) 40% (inactive); (binding inhibition, at 0.1 µM) 19%.
As for `O=C1NCCCC2c3cc(O)c4ccccc4c3OC12N1CCCCC1` (centres undefined), the inhibition of ligand binding was 25% (inactive) (at 10 µM) and 23% (binding inhibition, at 0.1 µM).
On to `O=C(O)C1CSC(c2coc3ccccc3c2=O)N1` (centres undefined), for which the inhibition of ligand binding runs as follows: (at 10 µM) 6% (inactive); (binding inhibition, at 0.1 µM) 47%.
`O=c1[nH]c(N/N=C/c2ccc(O)cc2)nc2ccccc12`: the inhibition of ligand binding (at 10 µM) was 23% (inactive) and the inhibition of ligand binding (binding inhibition, at 0.1 µM) worked out at 37%.
`COc1ccc(-c2ccc(-c3noc(-c4cccs4)n3)c(OC)n2)cc1`: the inhibition of ligand binding was 24% (inactive) (at 10 µM) and 54% (binding inhibition, at 0.1 µM).
Consider `Nc1nc2c(s1)CCc1c-2cnn1-c1ccccc1`, for which the inhibition of ligand binding was 13% (inactive) (at 10 µM) and 21% (binding inhibition, at 0.1 µM).
Turning to `Cc1nnc(N/N=C/c2ccc(O)c([N+](=O)[O-])c2)[nH]c1=O`, the inhibition of ligand binding runs as follows: (at 10 µM) 32% (inactive); (binding inhibition, at 0.1 µM) 20%.
On to `Oc1ccc(-c2nccc(-c3cccs3)n2)cc1`, for which the inhibition of ligand binding is 40% (inactive) (at 10 µM) and 28% (binding inhibition, at 0.1 µM).
With `CN(/N=C/c1cccnc1)c1cnn(-c2ccc(F)c(Cl)c2)c(=O)c1Cl`, the inhibition of ligand binding is 24% (inactive) (at 10 µM) and 15% (binding inhibition, at 0.1 µM).
Take `COc1ccc2[nH]c3c(c2c1)CCn1c-3nc2ccccc2c1=O`: the inhibition of ligand binding (at 10 µM) is 25% (inactive) and the inhibition of ligand binding (binding inhibition, at 0.1 µM) came to 36%.

(Values after PubChem BioAssay AID1211 (NMMLSC, 2008).)
